Compounds with a hit are over-represented: about 3.5% of the library has one in this group of screens.
FBW7 act – human FBW7 E3 ligase activation, primary screen. AlphaScreen FBW7–phospho-cyclin E peptide binding, activator screen. normalized activity (activation), % at 26.1 µM. Q969H0. hit rate 0.13% among 650,000; in the data active = normalized activity above about 1.9%;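 also: purified mutant Fbw7 with reduced substrate affinity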
MITF primary – inhibitors of human MITF. O75030. AlphaScreen MITF homodimerization, bead proximity signal. inhibition, % at 2.6 µM. hit rate 0.91% among 650,000; in the data active = inhibition above about 50%;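 also: 0% = vehicle wells with protein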
Target sequence (O75030 whole entry, looked up): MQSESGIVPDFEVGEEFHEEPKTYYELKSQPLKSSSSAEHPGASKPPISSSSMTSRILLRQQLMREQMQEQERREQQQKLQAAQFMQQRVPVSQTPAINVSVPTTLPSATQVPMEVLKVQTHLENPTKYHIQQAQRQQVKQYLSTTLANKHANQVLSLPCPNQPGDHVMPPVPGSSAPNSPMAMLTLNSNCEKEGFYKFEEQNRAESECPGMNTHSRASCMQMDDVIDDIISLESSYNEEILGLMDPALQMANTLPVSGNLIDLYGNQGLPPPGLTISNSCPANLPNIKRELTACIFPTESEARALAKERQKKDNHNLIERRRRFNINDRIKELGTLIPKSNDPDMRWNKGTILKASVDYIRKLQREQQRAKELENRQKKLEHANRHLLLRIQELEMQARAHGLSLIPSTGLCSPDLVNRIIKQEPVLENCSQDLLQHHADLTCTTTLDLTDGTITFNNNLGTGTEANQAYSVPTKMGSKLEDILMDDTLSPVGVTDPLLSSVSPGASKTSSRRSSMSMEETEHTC
TEAD-YAP block – TEAD-YAP interaction inhibition. HEK-TIYL cells, TEAD-Gal4/YAP UAS-luciferase luminescence. inhibition, % at 9.12 µM. hit rate 1.4% among 640,000. AID 1259422; in the data active = inhibition above about 32%;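 also: 0% = median of test compound wells and 100% = reference inhibitor wells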
GPR151 ag – activates the human receptor GPR151; activation, % at 11.2 µM; PathHunter beta-arrestin GPR151 cells, luminescence; AID 1508602; hit rate 1% among 650,000; in the data active = activation above about 4.9%;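 also: 0% = median of compound wells and 100% = cells with positive control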
Starred values were filed as active, the others as inactive; ! = a repeat was not active.

SMILES | FBW7 act | MITF primary | TEAD-YAP block | GPR151 ag
COC(=O)c1cc(CNC(=O)c2ccnn2C)cc(NC(=O)C2CCCCC2)c1 | 0 | 10 | 3 | 0
COc1cc(Cn2c(-c3nonc3N)nc3ccccc32)ccc1C | 0 | 2 | 51* | -1
COc1ccc(C2NC(C(=O)O)C3C(=O)N(c4ccc(F)cc4)C(=O)C23)c(OC)c1OC (configuration not stated) | 0 | 8 | 0 | 1
COc1cccc(CNC(=O)C(=O)NCC2CCCN2S(=O)(=O)c2ccc(C)cc2)c1 (configuration not stated) | 0 | 3 | 41* | 3
O=C1CS/C(=N/N=C/c2ccccc2)N1 | 0 | 0 | -1 | -1
CCOc1ccc(N2CC(C(=O)N3CCN(C(=O)C4CC(=O)N(c5ccc(OCC)cc5)C4)CC3)CC2=O)cc1 (configuration not stated) | 0 | -2 | -24 | 2
Cc1sc2ncnc(NCCC3=CCCCC3)c2c1C | 0 | 2 | 44* | 0
COc1ccc(CCNc2nc(Nc3ccc(C(F)(F)F)cc3)nc3nc[nH]c23)cc1 | 0 | 5 | 9 | -1
CCOc1ccc(NC(=O)C(=O)NCCCN)cc1 | 0 | -4 | 76* | -1
O=C(O)c1ccc2nc(-c3ccc(Br)cc3)cn2c1 | 0 | 8 | -67 | 2
Cc1cccc(/C=C2\SC(=S)N(CCCC(=O)O)C2=O)c1 | 1 | 5 | 75* | -2
O=C1NC(=S)N(Cc2ccco2)C(=O)/C1=C\N1CCOCC1 | 0 | 75* | -6 | -1
Cc1cc(N2CCN(c3nc4ccccc4s3)CC2)n2ncnc2n1 | 0 | -20 | 51* | 1
COc1ccc(N2C(C(C)=O)=NN(c3ccccc3)C2c2ccccc2OCc2c(Cl)cccc2Cl)cc1 (configuration not stated) | 1 | 3 | 45* | 1
C#CCOc1cc(Br)c(/C=C2/NC(=O)NC2=O)cc1OCC | 0 | -6 | 32* | 0
CCc1ccccc1NC(=O)c1ccc(NCc2ccc(C)cc2)c([N+](=O)[O-])c1 | 0 | 1 | 57* | 4
COc1cc(C(=O)NNC(=O)c2cccc(Cl)c2)cc(OC)c1OC | 0 | 0 | 5 | 4
CON(C)C(=O)c1ccc2c(c1)CC(c1nc3ccc(-c4ccnc(N)n4)cc3[nH]1)CO2 (configuration not stated) | 0 | 25 | 11 | -1
CCNc1cc(N2CCN(CCO)CC2)c2noc3c2c1C(=O)c1ccccc1-3 | -1 | 49 | 10 | -1
O=C1C(NC2CCCC2)=C(N2CCOCC2)C(=O)c2ccccc21 | 0 | 27 | 79* | -3
CCOc1ccc(-n2c(N)c3c(N)nc(N(CC)CC)c(C#N)c3c(C#N)c2=S)cc1 | 0 | 0 | 4 | 1
CCOC(=O)CNC(=O)C1CCN(c2nc3ccccc3n2CC)CC1 | 0 | 0 | 15 | 1
COc1cccc(C(C[N+](=O)[O-])c2c[nH]c3ccccc23)c1OC (configuration not stated) | 0 | -5 | 14 | 2
COc1ccccc1N=c1scc(-c2ccc(OC)c(OC)c2)n1CCCO | 0 | 11 | 42* | 1
CCOC(=O)COc1ccc2c(oc(=O)c3ccccc32)c1C | 0 | -5 | 5 | -1
SMILES | FBW7 act | MITF primary | TEAD-YAP block | GPR151 ag
CN1CCN(c2ccc(-c3cccc(C=O)c3)cn2)CC1 | 0 | 9 | -30 | -5
Oc1cccc(-c2cnn3c(NCc4cccs4)ccnc23)c1 | 0 | 3 | 99* | -2
COc1ccc(NC(=O)CSc2nc3ccccc3nc2Cc2ccccc2OC)cc1Cl | 0 | -12 | 11 | -1
COc1ccc(Cn2c(O)c(/C=C3\C=CC=N3)c(=O)[nH]c2=O)cc1 | 0 | 18 | 3 | 1
O=C(NCc1cccnc1)/C(=C/c1ccc(-c2ccc(Cl)cc2)o1)S(=O)(=O)c1ccccc1 | 0 | 12 | 56* | -1
N[C@@H](Cc1ccc(O)c(O)c1)C(=O)O | 0 | 79*! | 2 | -2
COc1ccc(NC(=O)c2ccc3c(=O)n(-c4cc(C(F)(F)F)ccc4Cl)c(=S)[nH]c3c2)cc1OC | 0 | 18 | 1 | 0
O=c1c(-c2nncn2-c2ccccc2)coc2c(O)c(O)ccc12 | 0 | 53* | -2 | -2
